# The full list was thinned out, with hits kept by preference.
# DUX4 txn inh: DUX4-mediated transcription inhibition | 293T-iDUX4 ZSCAN4-Gaussia luciferase reporter, 24 h; hits give low values | activity change, negative = inhibition, % (test concentration not listed) | actives 0.8% (n = 37,000) | AID 1224904;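 active = mean inhibition of at least 10% in the main channel, exceeding the control channel by a set limit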;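 note: 0% = median of neutral control wells and -100% = median of positive control wells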
# Numbers without * were called inactive; ! = not confirmed by another sample.
SMILES,DUX4 txn inh
O=C(CN1CCOCC1)N1CCCCN2[C@@H](CO)[C@@H](c3ccc(-c4ccccc4F)cc3)[C@@H]2C1,7.7
CCCC#Cc1ccc([C@H]2[C@@H](CO)N3CCCCN(Cc4ccncc4)C[C@@H]23)cc1,6.2
C[C@H]1CN([C@@H](C)CO)C(=O)c2cc(-c3cccnc3)cnc2O[C@H]1CN(C)C(=O)C1CCCCC1,0.9
CCCN1[C@H](C(=O)NCCOC)[C@@H](CO)[C@@H]2Cn3c(ccc(-c4ccc(C(=O)N(C)C)cc4)c3=O)[C@@H]21,6.0
O=C(c1ccncc1)N1C[C@@H]2N[C@H](C1)C2c1ccc(-c2ccncc2)cc1 (some centres not stated),5.4
O=C(CN1CCOCC1)N1CCCCN2[C@H](CO)[C@@H](c3ccc(C#Cc4ccccc4F)cc3)[C@@H]2C1,-35.9*
CC(=O)N(C)C[C@@H]1OCc2ccccc2-c2c(n(C)c3ccccc23)C(=O)N([C@@H](C)CO)C[C@H]1C,17.2
O=C(C1CCCC1)N1C[C@@H]2N[C@H](C1)C2c1ccc(-c2ccncc2)cc1 (some centres not stated),-27.9*!
Cc1cccc(-c2ccc([C@@H]3[C@H]4CN(C(=O)c5cnccn5)CC(=O)N4[C@H]3CO)cc2)c1,1.2
O=C(c1cccc(F)c1)N1CCCCN2[C@H](C1)[C@@H](c1ccc(/C=C/c3ccccc3)cc1)[C@@H]2CO,-41.1*
c1ncc(-c2ccc(C3[C@@H]4CN(Cc5cocn5)C[C@H]3N4)cc2)cn1 (some centres not stated),12.4
CCS(=O)(=O)N1CC2(C1)[C@H](c1ccccc1)[C@@H](CO)N2CC1CCCC1,0.1
Cc1ccccc1-c1ccc([C@H]2[C@H](CO)N3CCCCN(S(C)(=O)=O)C[C@@H]23)cc1,16.8
CCCC#Cc1ccc([C@H]2[C@H](CO)N3CCCCN(Cc4ccncc4)C[C@@H]23)cc1,19.6
COc1cccc(CN2CCCCN3[C@H](CO)[C@@H](c4ccc(-c5cccnc5)cc4)[C@H]3C2)c1,5.3
COCC(=O)Nc1ccc2c(c1)C(=O)N(C)[C@@H]1CC[C@H](CC(=O)NC3CCCC3)O[C@H]1CO2,5.3
CCS(=O)(=O)N1CCCCN2[C@H](CO)[C@H](c3ccc(-c4ccccc4C)cc3)[C@H]2C1,-4.6
C[C@@H]1CCCCO[C@H](CN(C)C(=O)Cc2ccccc2)[C@H](C)CN([C@H](C)CO)C(=O)c2cc(NC(=O)c3ccncc3)ccc2O1,5.8
CN(C)C(=O)c1cccc(-c2ccc(C3[C@H]4CNC[C@@H]3N4S(=O)(=O)c3ccc(Cl)cc3)cc2)c1 (some centres not stated),15.6
Cc1ccccc1-c1ccc(C2[C@@H]3CN(S(=O)(=O)c4ccccc4C)C[C@H]2N3)cc1 (some centres not stated),-36.2*!
C[C@@H]1CN([C@@H](C)CO)C(=O)c2c(c3ccccc3n2C)-c2ccccc2CO[C@@H]1CN(C)C(=O)c1ccncc1,1.1
COc1cccc(C(=O)N2C[C@@H]3[C@H](c4ccccc42)[C@H](CO)N3Cc2cccnc2)c1,2.5
O=S(=O)(c1ccc(F)cc1)N1CCCCN2[C@H](CO)[C@H](c3ccc(C4=CCCCC4)cc3)[C@@H]2C1,-42.3*
COCC(=O)N1CC[C@@H]2[C@@H](CO)N(C)c3ccc(-c4cccc(OC)c4)cc3[C@@H]21,19.5
O=C1CNC[C@@H]2[C@@H](c3ccc(C#Cc4cccnc4)cc3)[C@@H](CO)N12,-19.5*
SMILES,DUX4 txn inh
CNC(=O)C[C@@H]1CC[C@@H]2[C@H](COc3ccc(NC(=O)Nc4ccc(Cl)cc4)cc3C(=O)N2C)O1,4.8
Cc1ccc(NC(=O)Nc2ccc3c(c2)C(=O)N(C)[C@@H]2CC[C@@H](CC(=O)O)O[C@H]2CO3)cc1,1.0
COC(=O)C[C@H]1CC[C@H]2[C@@H](COc3ccc(NS(=O)(=O)c4ccccc4Cl)cc3C(=O)N2C)O1,3.7
CC(C)NC(=O)N1CCCCN2[C@H](C1)[C@@H](c1ccc(C#Cc3ccccc3F)cc1)[C@@H]2CO,-46.8*
Cn1cnc(CCNC(=O)C[C@H]2CC[C@@H]3[C@H](COC[C@H](O)CN3C(=O)Nc3ccc(F)cc3)O2)c1,9.1
O=C(c1ccccn1)N1C[C@H]2[C@@H](c3ccccc31)[C@@H](CO)N2CC1CCCC1,0.6
C[C@@H]1CN([C@@H](C)CO)C(=O)c2ccccc2-c2ccccc2CO[C@@H]1CN(C)Cc1cccc(F)c1,12.1
Cc1ccccc1-c1ccc(C2[C@@H]3CN(C(=O)C4CCOCC4)C[C@H]2N3)cc1 (some centres not stated),0.6
CO[C@H]1CN(C)C(=O)c2ccc(NC(C)=O)cc2OC[C@@H](C)N(C(=O)C2CCOCC2)C[C@@H]1C,-6.6
CO[C@@H]1CN(C)C(=O)c2cc(C#N)ccc2OCC[C@@H]2CC[C@@H](OC)[C@@H](CN(C)C(=O)[C@H]1C)O2,2.2
COc1ccccc1CNC(=O)C[C@H]1C[C@@H]2c3cc(NC(=O)NC4CCCC4)ccc3O[C@@H]2[C@@H](CO)O1,-7.4
Cc1ccccc1S(=O)(=O)N1CCCCN2[C@H](CO)[C@@H](c3ccc(-c4cccc(F)c4)cc3)[C@H]2C1,-39.1*
Cc1cccc(S(=O)(=O)N2C[C@@H](O)COC[C@@H]3O[C@@H](CC(=O)NCc4ccc5c(c4)OCO5)CC[C@H]32)c1,8.8
CN(C)C(=O)[C@@H]1[C@@H](CO)[C@@H]2Cn3c(ccc(C4=CCCCC4)c3=O)[C@@H]2N1Cc1ccc2c(c1)OCO2,-15.1*
COc1ccc2c3c([nH]c2c1)[C@H](CO)N(Cc1cccc(Cl)c1)CC31CCN(C(C)=O)CC1,-66.6*
COc1ccc2c3c([nH]c2c1)[C@@H](CO)N(C(=O)C1CCCCC1)CC31CN(C(=O)c2ccncc2)C1,-0.4
C[C@@H]1CN([C@H](C)CO)C(=O)c2c(c3ccccc3n2C)-c2ccccc2CO[C@@H]1CN(C)Cc1ccc2c(c1)OCCN2C,-8.5
O=C(C[C@@H]1C[C@H]2c3cc(NC(=O)Nc4ccccc4F)ccc3O[C@H]2[C@@H](CO)O1)NCCc1ccccc1,-21.6*
N#Cc1cccc(-c2ccc(C3[C@H]4CNC[C@@H]3N4Cc3cccc(-c4ccncc4)c3)cc2)c1 (some centres not stated),-4.5
Cc1cccc(-c2ccc(C3[C@@H]4CN(C(=O)Nc5ccccc5)C[C@H]3N4)cc2)c1 (some centres not stated),-2.2
CC=Cc1ccc2n(c1=O)C[C@@H]1[C@@H](CO)[C@H](C(=O)Nc3ccccc3)N(CC)[C@H]21 (mixture of isomers),0.3
O=C(C[C@H]1CC[C@@H]2[C@H](COC[C@@H](O)CN2S(=O)(=O)c2cccc(Cl)c2)O1)NC1CCCC1,1.3
C[C@@H]1CN([C@H](C)CO)C(=O)c2c(c3ccccc3n2C)-c2ccccc2CO[C@@H]1CN(C)Cc1ccc(C(F)(F)F)cc1,-43.0*
COc1ccccc1CN1C[C@@H]2N[C@H](C1)C2c1ccc(-c2ccncc2)cc1 (some centres not stated),-13.9*!
COc1ccc2c3c([nH]c2c1)[C@@H](CO)N(Cc1ccc(Cl)cc1)CC31CCN(C(=O)CN(C)C)CC1,-0.1
O=C(c1ccccn1)N1C[C@H]2[C@@H](c3ccccc31)[C@@H](CO)N2C(=O)Nc1ccccc1,1.4
O=C(C[C@H]1C[C@@H]2c3cc(NC(=O)NC4CCCC4)ccc3O[C@@H]2[C@@H](CO)O1)NCc1ccccc1F,6.2
CN1c2ccc(-c3ccc(F)cc3)cc2[C@@H]2[C@@H](CCN2C(=O)CC2CC2)[C@H]1CO,0.9
COCC#Cc1ccc([C@@H]2[C@H]3CN(S(=O)(=O)c4ccc(OC)cc4)CCCCN3[C@H]2CO)cc1,-0.4
COc1ccccc1CN(C)C[C@@H]1OCc2cn(nn2)CCCC(=O)N([C@H](C)CO)C[C@@H]1C,1.4

# From PubChem
